Source: PubChem (The Scripps Research Institute Molecular Screening Center)
Rows were chosen to be rich in hits. Some 4.8% of all compounds tested hit in one or more screens of this group.
hcDAF-12 act = H. contortus DAF-12 nuclear receptor activators, primary screen, cell-based, luminescence, HEK293, lit1-tk-luc reporter; HEK293 hcDAF-12 lit1-tk-luc reporter; 0% DMSO, 100% Δ7-dafachronic acid; AID 652067, 2013; activation, % at 6.8 µM; 370,000 tested, 1.4% active;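 active = activation above the mean of all tested compounds plus 3 SD, cut at about 5.5% in these data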;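 note: 100% = response to 3 µM Δ7-dafachronic acid high control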
DAX1 inh-1 = DAX1 (NR0B1) inhibitors on StAR promoter, primary screen, cell-based, luminescence, SF-1 (NR5A1), full-length DAX-1. HEK293T StAR-luciferase reporter, SF-1/DAX-1 repression relief. inhibition, % at 6.8 µM. 370,000 tested, 1.1% active. AID 652010, 2013;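 active = inhibition above the mean over all tested compounds plus 3 SD, cut at about 3.6% in these data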;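 note: 0% = DAX-1 cells with DMSO and 100% = cells lacking DAX-1 with DMSO; higher inhibition means more luminescence from relief of DAX-1 repression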
SMARCA2 act = SMARCA2 (BRM) function activators, primary screen, cell-based, luminescence, high throughput. MG213 cells, MMTV-luciferase reporter, dexamethasone, overnight. activation, % at 9.1 µM. 370,000 tested, 1% active. AID 652017, 2013; in the data active = activation above about 7.8%;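 note: 0% = vehicle wells and 100% = reference activator wells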
hgDAF-12 ag = H. glycines DAF-12 receptor agonists, primary screen, cell-based, luminescence, HEK293, GAL4 fusion, UAS-luciferase; Nuclear hormone receptor DAF-12 (Heterodera glycines), GAL4 fusion; HEK293 GAL4-hgDAF12 UAS-luciferase reporter, agonist luminescence; normalized to butyrate control; activation, % at 6.8 µM; 370,000 tested, 1.8% active; AID 687014, 2013;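 active = activation above a cutoff set at the mean of all screened compounds plus 3 SD, cut at about 10% in these data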;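 note: 0% = DMSO wells and 100% = sodium butyrate wells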
ssDAF-12 act = S. stercoralis DAF-12 nuclear receptor activators, primary screen, cell-based, luminescence, HEK293, GRIP1 co-expression, lit1-tk-luc | Nuclear hormone receptor DAF-12 (Strongyloides stercoralis) | HEK293 ssDAF-12/GRIP1 lit1-tk-luc reporter; % of 3 µM dafachronic acid response | activation, % at 6.8 µM | 370,000 tested, 1% active;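 active = activation above the mean over all tested compounds plus 3 SD, cut at about 0.9% in these data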;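 note: 0% = DMSO-only wells and 100% = 3 µM delta7-dafachronic acid wells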
DAX1 inh-2 = DAX1 (NR0B1) inhibitors, primary screen, cell-based, HEK293, Gal4-DAX1, luciferase luminescence. Nuclear receptor subfamily 0 group B member 1 (Homo sapiens), P51843. HEK293 Gal4-DAX1 luciferase reporter. inhibition, % at 6.75 µM. 340,000 tested, 0.99% active. AID 504766, 2011;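 active = inhibition above the mean over all tested compounds plus 3 SD, cut at about 4.2% in these data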;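 note: 0% = DAX1-transfected cells with DMSO and 100% = empty-vector control cells with DMSO; inhibition shows as a rise in luminescence from relieved DAX1 repression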
Target sequence (P51843 207-470 limits assumed): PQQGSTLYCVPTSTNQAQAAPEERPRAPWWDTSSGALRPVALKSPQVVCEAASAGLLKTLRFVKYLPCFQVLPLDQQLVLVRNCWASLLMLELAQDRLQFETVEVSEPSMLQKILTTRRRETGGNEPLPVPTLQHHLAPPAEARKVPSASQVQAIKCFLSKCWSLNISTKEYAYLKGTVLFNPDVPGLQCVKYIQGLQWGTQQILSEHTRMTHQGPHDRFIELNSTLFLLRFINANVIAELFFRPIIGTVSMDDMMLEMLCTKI
* marks the source's active call; other numbers are inactive results.

COc1cccc(N2CCN(C(=O)c3ccc4nc(N5CCC(C)CC5)sc4c3)CC2)c1 was read as hcDAF-12 act 1, DAX1 inh-1 1, SMARCA2 act 1, hgDAF-12 ag 12* and ssDAF-12 act -1.
CCc1ccc2oc(-c3ccc(OC)cc3)cc(=Nc3c(C)n(C)n(-c4ccccc4)c3=O)c2c1 was read as hcDAF-12 act 9.1*, DAX1 inh-1 6.5*, SMARCA2 act -1, hgDAF-12 ag 17*, ssDAF-12 act 0 and DAX1 inh-2 0.
Screening Cc1ccc(S(=O)(=O)C[C@@H]2OC3CCCCC3N2S(=O)(=O)c2ccc(C)cc2)cc1 (stereo partly drawn) returned hcDAF-12 act -2, DAX1 inh-1 0, SMARCA2 act -5, hgDAF-12 ag -3 and ssDAF-12 act -1.
Screening CCCCN(C)C(=O)Cn1c(=O)oc2cc(S(=O)(=O)N3CC(C)CC(C)C3)ccc21 (stereo not drawn) returned hcDAF-12 act -1, DAX1 inh-1 0, SMARCA2 act -3, hgDAF-12 ag -2, ssDAF-12 act -2 and DAX1 inh-2 5.7*.
`O=C(N/N=C/c1ccc([N+](=O)[O-])o1)C1CC1` gave hcDAF-12 act 1, DAX1 inh-1 -3, SMARCA2 act -4, hgDAF-12 ag -6, ssDAF-12 act 0 and DAX1 inh-2 1.
For Nc1nnn(CC(=O)N/N=C/C=C/c2ccccc2)n1 the results were hcDAF-12 act 1, DAX1 inh-1 0, SMARCA2 act 3, hgDAF-12 ag 2, ssDAF-12 act -1 and DAX1 inh-2 1.
For O=C(O)CSc1nnc(-c2ccc3c(c2)OCO3)o1 the results were hcDAF-12 act 1, DAX1 inh-1 0, SMARCA2 act -11, hgDAF-12 ag 3, ssDAF-12 act 0 and DAX1 inh-2 0.
`CC(=O)N1c2ccccc2Oc2cc3ccccc3cc21` gave hcDAF-12 act 5.7*, DAX1 inh-1 1, SMARCA2 act 2, hgDAF-12 ag 6, ssDAF-12 act 0 and DAX1 inh-2 2.
`CC(=O)Nc1ccc(NCc2cccs2)cc1` gave hcDAF-12 act -2, DAX1 inh-1 0, SMARCA2 act -3, hgDAF-12 ag -3, ssDAF-12 act -1 and DAX1 inh-2 4.3*.
CCOc1ccc2nc(N3C(=O)/C(=C/c4ccccc4)NC3=S)sc2c1 was read as hcDAF-12 act 3, DAX1 inh-1 2, SMARCA2 act 1, hgDAF-12 ag 10, ssDAF-12 act 0 and DAX1 inh-2 5.1*.
C[C@H](NC(=O)c1ccco1)C(=O)Nc1cccc([N+](=O)[O-])c1 was read as hcDAF-12 act 1, DAX1 inh-1 0, SMARCA2 act -4, hgDAF-12 ag 3, ssDAF-12 act -2 and DAX1 inh-2 5.3*.
Screening CCOC(=O)c1sc2nc(NC(=O)C3CC3)sc2c1C returned hcDAF-12 act 2, DAX1 inh-1 0, SMARCA2 act -2, hgDAF-12 ag 1, ssDAF-12 act -1 and DAX1 inh-2 1.
For C=CCn1c(SCC(=O)N2CCN(C(=O)OCC)CC2)nc2c([nH]c3ccccc32)c1=O the results were hcDAF-12 act 5, DAX1 inh-1 1, SMARCA2 act -4, hgDAF-12 ag -1, ssDAF-12 act 1 and DAX1 inh-2 1.
Cc1c(C(=O)OCC(=O)NC(C)c2ccccc2)oc2ccccc12 (stereo not drawn) was read as hcDAF-12 act 5.7*, DAX1 inh-1 2, SMARCA2 act -1, hgDAF-12 ag 1, ssDAF-12 act 1 and DAX1 inh-2 1.
`CC(C)N(CCn1cnc2c([nH]c3ccccc32)c1=O)C(C)C` gave hcDAF-12 act 6.1*, DAX1 inh-1 1, SMARCA2 act -1, hgDAF-12 ag 3, ssDAF-12 act 0 and DAX1 inh-2 0.
For CC(=O)N(Cc1ccccc1)c1nc(-c2ccccc2)cs1 the results were hcDAF-12 act -2, DAX1 inh-1 0, SMARCA2 act -4, hgDAF-12 ag 1, ssDAF-12 act -2 and DAX1 inh-2 -1.
`CCCCCC(=O)N1C[C@@H](O)[C@H](n2cc(C3CC3)nn2)C[C@@H]1c1ccc(Cl)cc1` gave hcDAF-12 act 0, DAX1 inh-1 0, SMARCA2 act -2, hgDAF-12 ag -1, ssDAF-12 act -1 and DAX1 inh-2 4.6*.
Cn1c(NCc2cccnc2)nc2cc(-c3cccc(C(F)(F)F)c3)sc2c1=O was read as hcDAF-12 act -1, DAX1 inh-1 0, SMARCA2 act -5, hgDAF-12 ag -3 and ssDAF-12 act -1.
Screening COc1ccc(N2CC(O)=C(c3nc(-c4ccc(Cl)cc4)cs3)C2=N)cc1 returned hcDAF-12 act 1, DAX1 inh-1 1, SMARCA2 act -5, hgDAF-12 ag 12*, ssDAF-12 act 0 and DAX1 inh-2 0.
CCN(CC)c1ccc(NC(=O)c2cncc(Br)c2)cc1 was read as hcDAF-12 act 1, DAX1 inh-1 2, SMARCA2 act 4, hgDAF-12 ag 13*, ssDAF-12 act -1 and DAX1 inh-2 1.
COc1ccc(CNC(=O)[C@H](Cc2ccccc2)NC(=O)C2CCN(C(=O)[C@H](C)N)CC2)cc1 was read as hcDAF-12 act 2, DAX1 inh-1 0, SMARCA2 act 3, hgDAF-12 ag 3, ssDAF-12 act -1 and DAX1 inh-2 5.0*.
`CC(=O)Nc1ccc(N=Cc2c(O)c(C(=O)Nc3ccccc3)cc3ccccc23)cc1` gave hcDAF-12 act 4, DAX1 inh-1 1, SMARCA2 act -4, hgDAF-12 ag 1 and ssDAF-12 act 2.1*.
Screening COc1cnc(-c2ccccn2)[nH]c1=O returned hcDAF-12 act -1, DAX1 inh-1 1, SMARCA2 act -4, hgDAF-12 ag -1, ssDAF-12 act -1 and DAX1 inh-2 0.
Screening Cc1cc(C(=O)O[C@H]2CCC[C@]3(C(=O)N(Cc4ccccc4)c4ccccc43)[C@H]2NC(=O)CCc2ccccc2)no1 returned hcDAF-12 act -2, DAX1 inh-1 -1, SMARCA2 act -5, hgDAF-12 ag 2 and ssDAF-12 act -2.
`CCN=C1NN=C(c2ccc(C)cc2)CS1` gave hcDAF-12 act 2, DAX1 inh-1 1, SMARCA2 act 5, hgDAF-12 ag 8, ssDAF-12 act 0 and DAX1 inh-2 0.
Screening CCOc1cc(/C=C(\C#N)c2nc3ccccc3[nH]2)ccc1OC(C)C(=O)O (stereo not drawn) returned hcDAF-12 act 0, DAX1 inh-1 -1, SMARCA2 act 3, hgDAF-12 ag 1, ssDAF-12 act -1 and DAX1 inh-2 2.
COc1ccc(C(C(=O)NC(C)(C)C)n2c(=O)c(-c3ccco3)nc3ccccc32)cc1 (stereo not drawn) was read as hcDAF-12 act 1, DAX1 inh-1 -1, SMARCA2 act -6, hgDAF-12 ag 2 and ssDAF-12 act 1.5*.
Screening COc1ccc(NC(=O)C2CCCN(c3nccc(C)n3)C2)cc1 (stereo not drawn) returned hcDAF-12 act 1, DAX1 inh-1 -1, SMARCA2 act -3, hgDAF-12 ag 0, ssDAF-12 act -1 and DAX1 inh-2 -2.
